Bioassay records: PubChem, National Center for Advancing Translational Sciences (NCATS)
Rows were chosen to be rich in hits. Some 7.3% of all compounds tested hit in one or more screens of this group.
RORgamma inh: inhibitors of mouse ROR gamma transcriptional activity. Drosophila S2 Gal4-RORgamma UAS-luciferase reporter, 20 h. Potency, µM (series often up to 53.6 µM), hits mostly inhibitors. actives 5.4% (n = 310,000). AID 2551; note: nearly all actives have a fitted effect of over 60% in size
Target sequence (P51450 whole entry, looked up, the tested form may be a part): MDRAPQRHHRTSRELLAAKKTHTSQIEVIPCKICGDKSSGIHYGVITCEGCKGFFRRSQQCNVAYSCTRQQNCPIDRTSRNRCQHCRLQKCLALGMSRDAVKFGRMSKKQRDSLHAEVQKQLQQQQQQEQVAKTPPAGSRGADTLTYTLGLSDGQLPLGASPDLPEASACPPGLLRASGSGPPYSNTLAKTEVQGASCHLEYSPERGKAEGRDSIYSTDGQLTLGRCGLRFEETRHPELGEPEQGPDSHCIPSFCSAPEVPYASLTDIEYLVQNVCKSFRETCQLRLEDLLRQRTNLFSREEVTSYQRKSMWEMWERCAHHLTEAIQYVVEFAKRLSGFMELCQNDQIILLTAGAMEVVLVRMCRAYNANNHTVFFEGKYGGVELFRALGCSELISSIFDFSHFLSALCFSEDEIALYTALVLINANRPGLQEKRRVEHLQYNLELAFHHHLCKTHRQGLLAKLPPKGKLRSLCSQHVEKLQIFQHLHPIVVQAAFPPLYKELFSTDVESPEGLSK
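Luminescence from a UAS-regulated Photinus luciferase reporter in stably transfected Drosophila Schneider cells is measured; decreased signal marks ROR gamma inhibition. Fusion expression is induced by 700 uM copper sulfate for 20 hr.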
Tau FP inhib: inhibitors of human tau fibril formation. P10636. K18 P301L tau heparin fibrillization, Alexa594 FP, 6 h. Potency, µM (doses to about 57.7 µM), usual class: inhibitors. actives 0.39% (n = 280,000). AID 1468; note: nearly all actives have a fitted effect of over 55% in size
Target sequence (P10636 561-689 P618L limits assumed): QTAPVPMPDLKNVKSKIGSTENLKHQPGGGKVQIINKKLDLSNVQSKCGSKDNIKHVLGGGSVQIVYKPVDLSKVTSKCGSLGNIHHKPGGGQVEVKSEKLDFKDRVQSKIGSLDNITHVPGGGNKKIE
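FP of Alexa 594-tau after heparin (20 uM) induction. Substrate: human K18 P301L, 15 uM unlabeled, 0.24 uM labeled. Buffer 100 mM sodium acetate pH 7. 6 hr, 37 C.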
Tau fluor counter: counter-screen for tau fibril formation inhibitors. tau K18 P301L Alexa594 fluorescence, heparin fibrillization. Potency, µM (titrated, usually from 57.7 µM). actives 0.93% (n = 280,000); note: nearly all actives have a fitted effect of over 55% in size
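Human K18 P301L tau (15 uM unlabeled plus 0.24 uM Alexa 594-labeled, final) in 100 mM sodium acetate pH 7 was mixed with compound and 20 uM heparin and incubated 6 hr at 37 C.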
VP16 counter: counter-screen for ROR gamma inhibitors: Gal4-VP16 reporter | Potency, µM (doses to about 53.6 µM), most hits filed as inhibitors | actives 3.5% (n = 310,000) | AID 2546 | Drosophila S2 Gal4-VP16 UAS-luciferase, luminescence, 20 h;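 note: Gal4-VP16 expression switched on by copper sulfate through the metallothionein promoter; nearly all actives have a fitted effect of over 50% in size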
Tau fibril ThT: inhibitors of human tau fibril formation, thioflavin T binding | recombinant tau K18 P301L (four-repeat tau fragment), heparin-induced fibrillization, ThT fluorescence | AID 1460 | actives 2.1% (n = 270,000) | Potency, µM (top dose mostly 57.4 µM), actives largely listed as inhibitors; note: nearly all actives have a fitted effect of over 55% in size
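In this qHTS, human K18 P301L tau is incubated with compound and heparin for 6 hr at 37 C, and Thioflavin T fluorescence then reports fibril load.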
A number is an active result; - = inactive; ? = inconclusive; . = not tested or not shown; [ ] = remark or other dose. Calls come from the whole dose curve; as a rule, active = well fitted curve in the direction sought with a large enough effect; inconclusive = small, poorly fitted or top-dose-only effect, or another doubt; inactive = no such curve, though single readings can be large; an effect the other way counts as inactive or inconclusive.

SMILES | RORgamma inh | Tau FP inhib | Tau fluor counter | VP16 counter | Tau fibril ThT
O=S(=O)(c1ccc(-c2cc(C(F)(F)F)on2)s1)N1CCN(c2cccc(Cl)c2)CC1 | . | - | - | . | -
Cc1ccccc1-c1ccc2ncnc(-n3ccnc3)c2c1 | 11µM | . | . | 13µM | .
COc1ccc(/C=C/C(=O)NC(=S)Nc2ccc(Br)cn2)cc1 | ? | . | . | - | .
O=C(c1cc(C(F)(F)F)cc(C(F)(F)F)c1)N1CCC[C@@]2(CCN(c3ccccc3)C2)C1 | - | . | . | - | .
Cc1cccc(N=Cc2cc3c(cc2[N+](=O)[O-])OCO3)c1 | - | ? | ? | - | 10µM
COc1cccc(CNS(=O)(=O)c2ccc3c(c2)CC(C)N3C(=O)C2CC2)c1 (centres undefined) | - | . | . | ? | .
CC(C)(C)OC(=O)NCCCC[C@H](NC(=O)c1[nH]cnc1C(=O)Nc1ccc(CNC(=O)OC(C)(C)C)cc1)C(=O)OC(C)(C)C | ? | ? | ? | - | ?
CN(N)c1nc(-c2ccccc2)cc(-c2ccccc2)n1 | 13µM | . | . | ? | .
CCOc1ccc(CNC(=O)C2=Cc3cc(Br)ccc3OC2)cc1OC | . | - | - | . | -
Cc1cccc(Nc2nc(N)c([N+](=O)[O-])c(NCc3ccccc3)n2)c1 | - | ? | ? | - | ?
O=C(CCCc1nc(-c2ccccc2)no1)NCc1cccnc1 | ? | - | - | 5.6µM | -
NC(=S)NN=C(c1ccccc1)c1ccccc1 | 7.1µM | . | . | ? | .
COc1ccc(Oc2ncc3nc(-c4ccc(Cl)cc4)c(=O)n(C)c3n2)cc1 | - | . | . | - | .
Cn1cccc1/C=C1/SC(=S)N(CC(=O)O)C1=O | - | - | - | - | 15.8µM
O=C(Nc1ccc(NC(=O)c2ccco2)nc1)c1ccccn1 | ? | - | - | 1.78µM | ?
O=C(Nc1ccc2nc3n(c(=O)c2c1)CCCCC3)c1c(F)ccc([N+](=O)[O-])c1F | - | . | . | 7.94µM | .
Cc1ccc(N=Nc2c(O)n(CN3CCOCC3)c3ccccc23)cc1 | - | - | - | - | ?
C=CCn1c(=S)[nH]c2cc(-c3ccccc3)sc2c1=O | 1µM | . | . | 2µM | .
Cc1cccc(-n2c(=S)[nH]c3sc4c(c3c2=O)CCc2ccccc2-4)c1 | 0.35µM | - | - | 1.4µM | ?
Cn1cccc1/C=C1\SC(=S)N(NC(=O)c2cccc(Cl)c2)C1=O | - | - | ? | - | 4µM
CCC(=O)Nc1cccc(-c2ccc(N3CCN(C)CC3)nn2)c1 | 14µM | . | . | ? | .
Cc1ccc(C)c(N2CCN(C(=O)C3CCN(S(=O)(=O)c4cn(C)cn4)CC3)CC2)c1 | . | - | - | . | -
Cc1ccc(NC(=S)NNc2ncc(C(F)(F)F)cc2Cl)c(C)c1 | 10µM | - | - | ? | -
Nc1nn(-c2ccccc2)c(N)c1N=Nc1ccc2c(c1)OCO2 | - | - | ? | - | 1.78µM
CCC(C)NCCC(=O)Nc1ccc(Cl)c(S(=O)(=O)Nc2ccc(Cl)cc2)c1 (centres undefined) | ? | - | - | - | -
SMILES | RORgamma inh | Tau FP inhib | Tau fluor counter | VP16 counter | Tau fibril ThT
COc1cccc(/C=N/n2c(COc3ccccc3)n[nH]c2=S)c1O | 13µM | . | . | ? | .
CCc1nnc(NC(=O)c2sc3nc4c(cc3c2N)CCCCC4)s1 | ? | - | - | ? | 1.41µM
C=CCNC(=S)Nc1cc(C)ccn1 | 1µM | - | - | 4µM | -
O=C(NCC1CCCCC1)c1cc2ccccc2cc1O | - | . | . | ? | .
Cc1ccc(C(=O)NC(=S)Nc2ccccc2C(F)(F)F)cc1C | 2.5µM | - | - | 13µM | -
Cc1ccc(C(=O)NC(=S)Nc2cccc(NC(=O)c3ccccc3)c2)cc1[N+](=O)[O-] | 2.5µM | - | ? | 3.5µM | ?
Cc1ccc(C(=O)Oc2cccnc2)cc1[N+](=O)[O-] | - | - | - | ? | ?
Cc1cc(Cl)ccc1NC(=S)NCc1ccc(Cl)cc1 | 2.82µM | ? | - | -[0.365 µM] | -
COc1cccc(C(=O)CC2(O)C(=O)N(Cc3ccccc3)c3ccccc32)c1 (centres undefined) | . | - | - | . | -
CCCCOc1ccc(S(=O)(=O)Nc2ccc(NC(C)=O)cc2)cc1 | ? | - | - | ? | -
Cc1csc(NC(=O)c2cc(C)nc3ccccc23)n1 | 11.2µM | - | - | - | -
COc1ccccc1-c1cc(C(=O)Nc2c(C)nn(Cc3ccc(Cl)cc3)c2C)no1 | . | - | - | . | -
O=C1CC(SCCO)C(=O)N1c1ccccc1 (centres undefined) | - | - | - | - | -
CCCCNC(=S)N(C)/N=C/c1sc(N2CCCCC2)nc1-c1cccs1 | 11µM | - | - | - | -
COCCNC(=O)c1ccc(Cl)c(Cl)c1 | - | - | - | - | -
CSc1cccc(NC(=S)N(CCCN2CCCC2)Cc2cccs2)c1 | ? | ? | - | - | -
CN1C(=O)c2ccccc2Sc2ccc(NC(=O)COc3ccc(Cl)cc3)cc21 | . | ? | ? | . | -
COc1ccc(CC(=O)NNC(=O)COc2ccc(Br)cc2C)cc1OC | - | - | - | - | -
CCSc1nnc(NC(=O)C(C)(C(F)(F)F)C(F)(F)F)s1 | ? | - | - | ? | -
Cc1n[nH]c(C)c1S(=O)(=O)N1CCCC(C(=O)Nc2ccc(Cl)cc2)C1 (centres undefined) | . | - | - | . | -
Cc1ccc(S(=O)(=O)c2nc(NCCN(C)C)sc2Cl)cc1 | - | - | - | - | -
C/C(=N\OC(=O)c1ccc(Br)cc1)c1ccccn1 | - | - | - | - | ?
Cc1cccc(N=Nc2cnc(N)s2)c1 | - | - | ? | - | 5µM
CCOc1ccc(-c2noc(CCC(=O)O)n2)cc1 | 0.355µM | - | - | 1.41µM | -
COc1ccccc1-c1cc(C(F)(F)F)nc(S(=O)(=O)CCCC(=O)Nc2cc(C)on2)n1 | 11µM | - | - | 7.9µM | -
SMILES | RORgamma inh | Tau FP inhib | Tau fluor counter | VP16 counter | Tau fibril ThT
Fc1ccc(NC(=S)NNc2ncc(C(F)(F)F)cc2Cl)c(F)c1 | 5µM | - | - | ? | -
COc1ccc(Cc2n[nH]c(=S)n2Cc2ccccc2)cc1Cl | - | - | - | - | -
S=C(NCc1ccccc1)NN1CCOCC1 | ? | - | - | -[10 µM] | -
CC(=O)Nc1ccc(Cl)c(C(N)=O)c1 | - | - | - | - | -
CCCCNC(=S)NNc1c(Cl)cc(Cl)cc1Cl | 2.51µM | - | - | 5.01µM | -
CN(C)c1ccc(NC(=S)NC23CC4CC(CC(C4)C2)C3)cc1 | 2µM | . | . | 5µM | .
CCn1c(C)cc(/C=C2/SC(=S)NC2=O)c1C | ? | - | - | - | 13µM
CCc1ccc(NC(=O)CN(C)S(=O)(=O)c2ccc3c(c2)c(=O)n(C)c(=O)n3C)cc1 | . | - | - | . | -
C/C(=N\NC(=O)Cc1ccc(Cl)cc1)c1ccccc1O | 0.28µM | . | . | 0.32µM | .
COc1cc(OC)cc(C(=O)Nc2nc(-c3ccccc3)c(-c3ccccc3)o2)c1 | 1.4µM | - | - | 2.8µM | ?
CCS(=O)(=O)c1ncc(Cl)c(C(=O)N(Cc2ccccc2)Cc2ccco2)n1 | . | - | - | . | ?
CCC(=O)NC(=S)Nc1ccc(NC(=S)NC(=O)c2ccccc2)cc1 | 3.2µM | - | - | ? | -
